# Values of other authors in PubChem BioAssay AID977611.
# The campaign covered roughly 3,900 compounds. About 3,900 (100%) were called active. No cut-off is given here; in the data, nearly all actives have Kd up to about 4200 µM. So high a share suggests a set chosen from earlier hits. The list shows a part of the results. Where a SMILES comes first, the peptide text is derived from it. Square brackets hold non-standard residues; d marks the D form. Residues, ends and D or L forms follow the SMILES beside them. Peptide text beside a SMILES is read from it. Orn(CH(NH2)2) = NC(N)NCCC[C@H](N)C(=O)O
# Experiment: PubChem AID 977611
# Conditions: PDB protein-ligand complexes, literature Kd
smiles,measurement,setting,value
NC1NC(=O)c2c(CCc3ccc(C(=O)N[C@@H](CCC(=O)O)C(=O)O)cc3)c[nH]c2N1 (some centres not stated),Kd,"protein: Folate receptor beta, PDB entry 4kn2",0.054 µM (active)
NC1NC(=O)c2nc(CNc3ccc(C(=O)N[C@@H](CCC(=O)O)C(=O)O)cc3)cnc2N1 (some centres not stated),Kd,"protein: Folate receptor alpha, PDB entry 4lrh",0.00019 µM (active)
same,Kd,"protein: Folate receptor beta, PDB entry 4kmz",0.0027 µM (active)
Nc1nc(N)c2nc(CNc3ccc(C(=O)N[C@@H](CCC(=O)O)C(=O)O)cc3)cnc2n1,Kd,"protein: Folate receptor beta, PDB entry 4kn1",0.144 µM (active)
N[C@H](CNc1nc(-c2ccncc2)nc2sc3c(c12)CCCC3)Cc1ccccc1,Kd,"protein: PROTEIN KINASE C IOTA TYPE, PDB entry 3zh8",0.341 µM (active)
O=C(O)[C@H](O)CO[P+](O)(O)O,Kd,"protein: human phosphoglycerate kinase, PDB entry 3c39",109 µM (active)
O=C(CO)[C@@H](O)[C@H](O)[C@H](O)CO[P+](O)(O)O,Kd,"protein: Glucokinase regulatory protein, PDB entry 3w0l",0.095 µM (active)
O=C(CO[P+](O)(O)O)NO,Kd,"protein: Fructose-bisphosphate aldolase, PDB entry 4del",0.0211 µM (active)
O=C(O)CO[P+](O)(O)O,Kd,"protein: TRIOSEPHOSPHATE ISOMERASE (A198V, C202A, C222N mutation), PDB entry 4bi6",113 µM (active)
same,Kd,"protein: TRIOSEPHOSPHATE ISOMERASE (C202A mutation), PDB entry 4bi7",26.4 µM (active)
O=C(O)c1ccc(-c2ccc(C(=S)NCc3ccc(-c4ccnn4-c4ccc(Cl)c(Cl)c4)cc3)c(Cl)c2)o1,Kd,"protein: Replication protein A 70 kDa DNA-binding subunit, PDB entry 4lwc",0.19 µM (active)
COCCO[C@@H]1COCCOC[C@H]1OCCOC,Kd,"protein: METAL-BINDING PROTEIN YODA, PDB entry 4aw8",0.022 µM (active)
C[C@@H](O)[C@H](NC(=O)[C@@H]1CCCN1C(=O)[C@H](CO[P+](O)(O)O)NC(=O)[C@H](Cc1ccc(O)cc1)NC(=O)[C@H](CO)NC(=O)[C@@H]1CCCN1)C(=O)N[C@@H](CO)C(=O)N1CCC[C@H]1C(=O)N[C@@H](CO)C(=O)O,Kd,"protein: Rtt103 CTD-interacting domain, PDB entry 2l0i",15 µM (active)
C[C@@H](O)[C@H](NC(=O)[C@@H]1CCCN1C(=O)[C@H](CO)NC(=O)[C@H](Cc1ccc(O)cc1)NC(=O)[C@H](CO)NC(=O)[C@@H]1CCCN1)C(=O)N[C@@H](CO)C(=O)N1CCC[C@H]1C(=O)N[C@H](C=O)CO (H-PSYSPTSPS-aldehyde),Kd,"protein: CTD INTERACTING DOMAIN of RNA processing factor SCAF8(N15M/Y17M), PDB entry 3d9o",1000 µM (active)
C[C@@H](O)[C@H](NC(=O)[C@@H]1CCCN1C(=O)[C@H](CO[P+](O)(O)O)NC(=O)[C@H](Cc1ccc(O)cc1)NC(=O)[C@H](CO)NC(=O)[C@@H]1CCCN1)C(=O)N[C@@H](CO[P+](O)(O)O)C(=O)N1CCC[C@H]1C=O,Kd,"protein: CTD INTERACTING DOMAIN of RNA processing factor SCAF8(R112T), PDB entry 3d9p",29 µM (active)
NC(=S)Nc1ccc(C[C@H](CN(CC(=O)O)[C@H]2CCCC[C@@H]2N(CC(=O)O)CC(=O)O)N(CC(=O)O)CC(=O)O)cc1,Kd,"protein: Neutrophil gelatinase-associated lipocalin (mutation), PDB entry 4iaw",0.000234 µM (active)
same,Kd,"protein: Neutrophil gelatinase-associated lipocalin (mutation), PDB entry 4iax",0.000273 µM (active)
N#CCCNc1nonc1-c1nc2ccccc2n1CC(=O)c1ccc(N)cc1,Kd,"protein: Tubulin, PDB entry 4o2a",1.8 µM (active)
CC(C)[C@H](NC(=O)[C@H](CCCNC(N)N)NC(=O)[C@@H](NC(=O)[C@@H]1CCCN1)[C@@H](C)O)C(=O)N[C@@H](CO)C(=O)N[C@@H](CO[P+](O)(O)O)C(=O)N1CCC[C@H]1C(=O)N[C@H](C(=O)N[C@@H](Cc1ccccc1)C(=O)NCC(=O)N[C@@H](C)C(=O)N[C@H](C(=O)O)[C@@H](C)O)C(C)C,Kd,"protein: Breast cancer type 1 susceptibility protein, PDB entry 1y98",3.7 µM (active)
CC(C)C[C@H](NC(=O)[C@@H]1CCCN1C(=O)CNC(=O)[C@H](Cc1ccccc1)NC(=O)[C@@H](N)CC(=O)O)C(=O)N[C@H](C(=O)NCC(=O)N[C@@H](C)C(=O)O)C(C)C (H-DFGPLVGA-OH),Kd,"protein: ?-adaptin ear domain of GGA3, PDB entry 1p4u",5 µM (active)
CC[C@H](C)[C@H](N)C(=O)N[C@@H](CO)C(=O)N[C@@H](CCCNC(N)N)C(=O)N[C@@H](CO)C(=O)N[C@H](C(=O)N[C@@H](CO[P+](O)(O)O)C(=O)N1CCC[C@H]1C(=O)N[C@H](C(=O)N[C@@H](Cc1ccccc1)C(=O)N[C@@H](CC(N)=O)C(=O)N[C@@H](CCCCN)C(=O)N[C@@H](CCC(N)=O)C(=O)O)[C@@H](C)O)[C@@H](C)O,Kd,"protein: Breast cancer type 1 susceptibility protein, PDB entry 1t29",0.9 µM (active)
CSCC[C@H](NC(=O)[C@@H]1CCCN1C(=O)[C@H](Cc1ccc(O)cc1)NC(=O)[C@@H](N)Cc1ccccc1)C(=O)N[C@@H](CC(C)C)C(=O)N[C@@H](CCCNC(N)N)C(=O)N[C@@H](Cc1ccc(O)cc1)C(=O)N[C@H](C(=O)N[C@@H](CC(N)=O)C(=O)NCC(=O)N1CCC[C@H]1C(=O)N1CCC[C@H]1C(=O)N1CCC[C@H]1C(=O)N[C@H](C(=O)O)[C@@H](C)O)[C@@H](C)O (H-FYPML[Orn(CH(NH2)2)]YTNGPPPT-OH),Kd,"protein: SUN domain-containing protein 2, PDB entry 4fi9",0.0456 µM (active)
